PubChem BioAssay (NCATS)
Where “and” joins values, the source holds several entries; their conditions need not be identical. Identical values can stand only once. Results filed as inconclusive are left out. Calls of active or inactive are those of the source. Unless noted, calls follow the shape of the dose curve; as a rule, active = well fitted curve in the direction sought with a large enough effect; inconclusive = small, poorly fitted or top-dose-only effect, or another doubt; inactive = no such curve, though single readings can be large; an effect the other way counts as inactive or inconclusive.

Key:
[1] = Cell Viability - BJ (AID 421; calls by dose curve;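 also: potency is read from the fitted curve at half-maximal effect; cells exposed to compound for 40 hours at 37 °C before readout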); conditions: BJ fibroblast viability, qHTS
Procedure, shortened: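 Luminescent ATP signal (CellTiter-Glo, 20 min at room temperature) served as the read-out of viable BJ cells after 40 hours of compound treatment. Responses were scaled between DMSO and 100 uM tamoxifen, and AC50 values were obtained by Hill modeling.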

[2] = Cell Viability - Jurkat (AID 426;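 active = dose-dependent loss of cell ATP signal giving a full or clear fitted curve, ranked by lower potency value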; also: potency is read from the fitted curve at half-maximal effect); conditions: qHTS
Procedure, shortened: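 Jurkat (clone E6-1, human T-cell leukemia) cells, 5000/well in complete medium, were exposed to compound for 40 hr at 37 °C. Viability was read as intracellular ATP by CellTiter-Glo luminescence; AC50 came from Hill fits of concentration-response data.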

[3] = Cell Viability - Hek293 (AID 427;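 active = compounds whose dose-response curve shows a full or clear partial loss of cell viability, called from curve shape rather than a numeric limit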;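 also: potency is read from the fitted curve at half-maximal effect; cells exposed to compound for 40 hours at 37 °C before reading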); conditions: qHTS
Procedure, shortened: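 Luminescent ATP read-out (CellTiter-Glo, 20 min RT) after 40 hr compound exposure at 37 °C in complete medium. Signal normalized to DMSO (basal) and 100 uM tamoxifen (100% inhibition); concentration-response fitted with the standard Hill equation to give AC50.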

[4] = Cell Viability - MRC5 (AID 434; calls by dose curve;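 also: potency is read from the fitted curve at half-maximal effect; potency reflects cytotoxicity seen as loss of intracellular ATP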); conditions: MRC5 lung fibroblast viability, qHTS
Procedure, shortened: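 qHTS cytotoxicity in human lung fibroblast MRC5 cells; 40 hr treatment, 37 °C; cellular ATP by luciferase luminescence; DMSO = 0%, 100 uM tamoxifen = 100% inhibition; Hill-fit AC50.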

[5] = Cell Viability - Mesenchymal (AID 546); conditions: mesenchymal cells viability, qHTS; series mostly up to 91.7 µM;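 also: cells exposed to compound for 40 hours before reading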
Procedure, shortened: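 AC50 values reflect the drop in intracellular ATP in a human kidney mesenchymal line derived from normal glomeruli. Treatment lasts 40 hr at 37 °C in complete medium, and the signal comes from CellTiter-Glo luminescence.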

[6] = Cellular Toxicity (caspase-3) SHSY5Y (AID 657); conditions: SH-SY5Y caspase-3 activation, DMSO zero, 10 µM staurosporine = 100%; series mostly up to 91.7 µM
Procedure, shortened: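 SH-SY5Y human neuroblastoma cells, 1500/well, exposed to compound for 16 hours at 37 °C in complete medium. Caspase-3/7 activity read by Caspase-Glo luminescence after 1 hr at room temperature, normalized to DMSO and 10 uM staurosporine; AC50 from Hill fit.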

[7] = Cellular Toxicity (caspase-3) MRC-5 (AID 659); conditions: MRC-5 cells, luminescence, normalized: DMSO 0%, 10 µM staurosporine 100%; series mostly up to 91.7 µM
Procedure, shortened: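 Concentration-dependent caspase 3/7 activation is measured in human normal lung fibroblasts (MRC-5) following 16-hour treatment. AC50 values come from standard Hill-equation modeling of luminescence normalized to DMSO and 10 uM staurosporine.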

[8] = Cellular Toxicity (caspase-3) Mesangial (AID 660); conditions: mesangial cells, normalized: DMSO 0%, 100 µM tamoxifen 100%; series mostly up to 91.7 µM;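 also: cells exposed to compound for 16 h before the caspase read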
Procedure, shortened: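 Human renal glomerular mesangial cells (1000/well) were treated with compounds for 16 h at 37 °C in complete medium, then caspase 3/7 activity was read by Caspase-Glo luminescence. Data were normalized to DMSO and 100 uM tamoxifen; AC50 from Hill fits.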

[9] = Cellular Toxicity (caspase-3) SK-N-SH (AID 661); conditions: SK-N-SH caspase-3 activation, qHTS; series mostly up to 91.7 µM
Procedure, shortened: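 SK-N-SH human neuroblastoma cells (1500/well) were treated with compounds for 16 hr at 37 °C in complete medium; caspase 3/7 activity was read by Caspase-Glo luminescence. AC50 came from Hill fits of data normalized to DMSO and 10 uM staurosporine.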

[10] = Cellular Toxicity (caspase-3) Hek293 (AID 664); conditions: HEK293 caspase-3 activation, DMSO = 0%, 100 µM tamoxifen = 100%; at 92.2 µM (top of the series);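 also: cells exposed to compound for 16 h at 37 °C before readout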
Procedure, shortened: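 HEK293 cells were exposed to compounds in complete medium for 16 hr at 37 °C, then caspase-3/7 activity was read by Caspase-Glo 3/7 luminescence after 20 min at room temperature. Data normalized to DMSO and 100 uM tamoxifen; AC50 from Hill fits.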

[11] = Cellular Toxicity (caspase-3) N2a (AID 665); conditions: N2a cells, luminescence, normalized: DMSO 0%, 10 µM staurosporine 100%; series mostly up to 92.2 µM;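 also: compound exposure lasted 16 h at 37 °C before readout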
Procedure, shortened: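 Mouse N2a neuroblastoma cells (1500/well) were treated with compounds for 16 h at 37 °C, then caspase-3/7 activity was read by Caspase-Glo luminescence after 1 h at room temperature. Data were normalized to DMSO and 10 uM staurosporine; AC50 from Hill fits.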

[12] = Cell Viability - LYMP1-002 - Assay at 16 hr (AID 948); conditions: LYMP1-002 lymphoblastoid cell viability; series mostly up to 92.2 µM;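 also: 0% = DMSO alone and full effect = 92 µM tetraoctylammonium bromide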
Procedure, shortened: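 LYMP1-002 human lymphoblastoid cells, 2500/well, were treated with compounds for 16 hr at 37 C in complete medium. Viability was read as intracellular ATP by CellTiter-Glo luminescence, and AC50 was derived from a Hill fit to concentration-response data.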

[13] = MultiTox-Fluor Cytotoxicity Assay - LYMP1-003 - Dead Cells (AID 961); conditions: LYMP1-003 lymphoblastoid cells, dead-cell protease fluorescence; series mostly up to 92.2 µM;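 also: 0% = DMSO and 100% = tetraoctylammonium bromide; nearly all actives have a fitted effect of over 70% in size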
Procedure, shortened: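 Human lymphoblastoid LYMP1-003 cells (2500/well) were treated with compounds for 16 hr at 37 C in complete medium. Dead-cell protease release was read by bis-AAF-R110 fluorescence (Ex/Em 485/520). AC50 came from Hill fits, normalized to DMSO and 15 uM tetraoctylammonium bromide.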

[14] = MultiTox-Fluor Cytotoxicity Assay - LYMP1-003 - Live Cells (AID 962); conditions: LYMP1-003 lymphoblastoid cells, MultiTox-Fluor live-cell protease fluorescence; series mostly up to 92.2 µM;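 also: 0% = DMSO only and full loss = 92 µM tetraoctylammonium bromide; cytotoxic hits lower the live-cell protease signal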
Procedure, shortened: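 LYMP1-003 human lymphoblastoid cells (2500/well) in complete medium were preincubated 5 hr at 37 C, then exposed to compounds for 16 hr at 37 C. Live-cell protease cleavage of GF-AFC read by fluorescence (Ex/Em 405/510); AC50 from Hill fits.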

[15] = Cell Viability - LYMP1-003 - Assay at 24 hr (AID 963); conditions: LYMP1-003 lymphoblastoid cell viability; series mostly up to 92.2 µM;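 also: plate controls were DMSO only for no effect and tetraoctylammonium bromide positive control for full effect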
Procedure, shortened: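 Human lymphoblastoid LYMP1-003 cells (2500/well) were rested 5 hr at 37 C, then exposed to compounds in complete medium for 24 hr at 37 C. Cellular ATP was quantified by CellTiter-Glo luminescence, and AC50 values came from Hill fits of concentration-response data.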

[16] = Cell Viability - LYMP2-008 (AID 980); conditions: LYMP2-008 lymphoblastoid cell viability, qHTS; series mostly up to 92.2 µM; also: % is scaled to controls: 0 for no effect and ±100 for the full control effect; nearly all actives have a fitted effect of over 60% in size
Procedure, shortened: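 Human lymphoblastoid cells (2500/well) were plated, held 5 hr at 37 C, then exposed to compounds for 24 hr at 37 C in complete medium. Intracellular ATP was read by CellTiter-Glo luminescence; AC50 from Hill-fitted concentration-response.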

[17] = qHTS Assay for Identification of Small Molecule Inducers of Hypoxia Response (AID 2120; active = well fitted curve in the direction sought with a large enough effect in the signal ratio, with a control signal flat, not every such curve was filed as active; the % refers to the signal ratio; also: 0% is about no effect); conditions: hypoxia response reporter cells, beta-lactamase ratio readout; series mostly up to 104 µM
Procedure, shortened: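 HRE-beta-lactamase reporter in CellSensor HRE-bla ME-180 cells, 2500 cells/well in Opti-MEM with 0.5% dialyzed FBS; compounds tested as titration series, 17 h at 37 degrees C. CCF4 substrate 2.5 h at room temperature; AC50 from 460/530 nm ratio.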

[18] = biological target: Peroxisome proliferator-activated receptor alpha (Homo sapiens) (UniProt Q07869); assay: qHTS assay for small molecule agonists of the peroxisome proliferator-activated receptor alpha (PPARalpha) signaling pathway (AID 651778); conditions: PathHunter PPARalpha complementation, chemiluminescence, 6 h; active compounds read high; also: % of control where 0% means no effect
Peroxisome proliferator-activated receptor alpha (Homo sapiens), sequence (Q07869 whole entry, looked up): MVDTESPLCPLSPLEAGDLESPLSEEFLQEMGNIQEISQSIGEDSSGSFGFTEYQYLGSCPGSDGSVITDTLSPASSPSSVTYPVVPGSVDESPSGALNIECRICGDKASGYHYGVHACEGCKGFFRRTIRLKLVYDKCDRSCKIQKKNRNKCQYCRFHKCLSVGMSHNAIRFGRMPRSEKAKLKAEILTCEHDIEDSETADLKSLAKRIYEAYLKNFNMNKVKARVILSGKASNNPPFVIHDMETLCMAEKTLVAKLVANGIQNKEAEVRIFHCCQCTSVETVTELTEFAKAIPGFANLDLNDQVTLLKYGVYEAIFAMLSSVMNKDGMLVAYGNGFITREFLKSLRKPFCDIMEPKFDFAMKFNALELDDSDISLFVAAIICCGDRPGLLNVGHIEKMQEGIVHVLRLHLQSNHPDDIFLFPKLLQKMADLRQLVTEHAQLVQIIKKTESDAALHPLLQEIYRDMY
Procedure, shortened: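 Chemiluminescence from complemented enzyme reported PPARalpha activation in cells after 6 hr of compound treatment at 37 C. The detection reagent was incubated for 60 min at room temperature, and compounds were scored as agonists.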

[19] = qHTS assay for small molecule agonists of the antioxidant response element (ARE) signaling pathway measured by Nrf2-dependant transcriptional activity - cell viability counter screen (AID 720653; active = well fitted curve in the direction sought with a large enough effect in the repeat runs; an effect the other way counts as inactive or inconclusive; also: % is scaled to controls: 0 for no effect and ±100 for the full control effect); conditions: ARE-bla HepG2 viability, CellTiter-Glo ATP luminescence, 16 h; active compounds read low
Procedure, shortened: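 Cytotoxicity counter screen: intracellular ATP quantified by CellTiter-Glo luminescence in the same ARE-bla HepG2 plates, after 16 h compound exposure and a 2 h beta-lactamase substrate step.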

[20] = qHTS assay for cell viability of the p53RE-bla HCT-116 cell line (AID 743292); conditions: p53RE-bla HCT-116 viability, ATP luminescence, 16 h; series mostly up to 95 µM; also: % is scaled to controls: 0 for no effect and ±100 for the full control effect; nearly all actives have a fitted effect of over 55% in size
Procedure, shortened: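 ATP-based luminescent viability (CellTiter-Glo, 30 min RT) after 16 h compound treatment at 37 C of p53RE-bla HCT-116 cells, seeded at 4,000 cells/well and rested 5 h before dosing.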

N#CCBr
inactive: Potency [1] > 92 µM | Potency [2] > 92 µM | Potency [3] > 92 µM | Potency [4] > 92 µM | Potency [5] | outcome [6] | outcome [7] | outcome [8] | Potency [9] | caspase-3 activation [10] 1.09% | outcome [11] | outcome [12] | Potency [13] | outcome [14] | outcome [15] | Potency [16] | Potency [17] | max response [18] -0.274% | max response [19] -10.6% | Potency [20]

OCCOCCO
inactive: Potency [1] > 92 µM | Potency [2] > 92 µM | Potency [3] > 92 µM | Potency [4] > 92 µM | Potency [5] | outcome [6] | outcome [7] | outcome [8] | Potency [9] | caspase-3 activation [10] 3.16% | outcome [11] | outcome [12] | Potency [13] | outcome [14] | outcome [15] | Potency [16] | Potency [17] | max response [18] -3.41% | max response [19] -0.406% | Potency [20]

O=S(=O)(Cl)c1ccccc1
inactive: Potency [1] > 92 µM | Potency [2] > 92 µM | Potency [3] > 92 µM | Potency [4] > 92 µM | Potency [5] | outcome [7] | outcome [8] | Potency [9] | caspase-3 activation [10] -0.803% | outcome [11] | outcome [12] | Potency [13] | outcome [14] | outcome [15] | Potency [16] | Potency [17] | max response [18] -0.206% and -0.679% | max response [19] 9.62% and -3.03% | Potency [20]

c1ccc(P(c2ccccc2)c2ccccc2)cc1
inactive: Potency [1] > 92 µM | Potency [2] > 92 µM | Potency [3] > 92 µM | Potency [4] > 92 µM | Potency [5] | outcome [6] | outcome [7] | outcome [8] | Potency [9] | caspase-3 activation [10] -0.936% | outcome [11] | outcome [12] | Potency [13] | outcome [14] | outcome [15] | Potency [16] | Potency [17] | max response [18] -4.42% | max response [19] -10.4% | Potency [20]

ClCc1ccccn1
inactive: Potency [1] > 92 µM | Potency [2] > 92 µM | Potency [3] > 92 µM | Potency [4] > 92 µM | Potency [5] | outcome [6] | outcome [7] | outcome [8] | Potency [9] | caspase-3 activation [10] 0.273% | outcome [11] | outcome [12] | Potency [13] | outcome [14] | outcome [15] | Potency [16] | Potency [17] | max response [18] -1.73% and -0.41% | max response [19] -0.496% and -9.53% | Potency [20]

COc1ccc(C=O)cc1
inactive: Potency [1] > 92 µM | Potency [2] > 92 µM | Potency [3] > 92 µM | Potency [4] > 92 µM | Potency [5] | outcome [6] | outcome [7] | outcome [8] | Potency [9] | caspase-3 activation [10] 1.65% | outcome [11] | outcome [12] | Potency [13] | outcome [14] | outcome [15] | Potency [16] | Potency [17] | max response [18] 2.57% | max response [19] 7.96% | Potency [20]
